These results are taken from PubChem BioAssay (EPA / NIEHS).

SMILES strings stand for the structures. Results filed as inconclusive are left out. Some compounds were tested as several samples or in several runs, with calls that do not always agree. Active and inactive are the calls of the source. Rule for the calls, unless noted: active = hit-call score of the fitted dose curve at least 0.9, where 1 is the maximum; inconclusive = response in the unintended direction; inactive = score below 0.9.

Test [1] is described as follows: ATG_TCF_b_cat_CIS: Attagene CIS-FACTORIAL HepG2 Assay for human T-Cell-Factor with beta-catenin (TCF/b-cat) (AID 2282965; active = hit-call score of the fitted dose curve at least 0.9, where 1 is the maximum; inactive = score below 0.9). The note with it: HepG2 TCF/beta-catenin cis-reporter transcription, actives raise or lower the signal. Summed up: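 Endogenous transcription factor activity is captured through cis-promoter reporter constructs transiently introduced into human HepG2 liver cells. Induced reporter mRNA is measured after 24 h and fitted bidirectionally relative to DMSO.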

Test [2] in a line: ATG_TAL_CIS: Attagene CIS-FACTORIAL HepG2 Assay for human TAL Basal Promoter (AID 2282966; active = hit-call score of the fitted dose curve at least 0.9, where 1 is the maximum; inactive = score below 0.9;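 note: background control endpoint measuring basal TAL promoter reporter mRNA not a specific factor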). The note with it: HepG2 Attagene cis-factorial TAL promoter reporter; actives raise or lower the signal. Summed up: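 Basal-promoter background-control endpoint from a multiplexed HepG2 reporter panel. Cells were exposed 24 h, then reporter mRNA was read by RT-PCR/CE fluorescence and fitted in both directions relative to DMSO.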

The nature of test [3]: ATG_VDRE_CIS: Attagene CIS-FACTORIAL HepG2 Assay for human Vitamin D Receptor Element (VDRE) (AID 2282968; active = hit-call score of the fitted dose curve at least 0.9, where 1 is the maximum; inactive = score below 0.9). The note with it: HepG2 VDRE cis-reporter transcription, actives raise or lower the signal. In short, it runs like this:
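Readout is VDRE-driven reporter mRNA reflecting endogenous factor activity in human HepG2 cells, sampled 24 h post-dose. Quantification used labelled RT-PCR products separated by capillary electrophoresis; bidirectional analysis relative to DMSO.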

The target of test [4] is Nuclear receptor subfamily 1 group I member 3 (Homo sapiens) (UniProt Q14994). The experiment in a line: ATG_CAR_TRANS: Attagene TRANS-FACTORIAL HepG2 Assay for human Constitutive Androstane Receptor (CAR) (AID 2282969).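 Note: activators raise reporter mRNA above DMSO so AC50 marks induction.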 The note with it: HepG2 Attagene TRANS-FACTORIAL CAR reporter. In short, it runs like this: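 Signal is reporter mRNA induction relative to DMSO, measured 24 h after dosing by RT-PCR with fluorescent primer extension and capillary electrophoresis. Human HepG2 liver cells carried transiently transfected chimeric NR-Gal4/GAL4-UAS reporter constructs.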

The target in test [5] is Estrogen receptor (Homo sapiens) (UniProt P03372). The experiment in a line: ATG_ERa_TRANS: Attagene TRANS-FACTORIAL HepG2 Assay for human Estrogen Receptor alpha (ERa) (AID 2282970). The note with it: HepG2 Attagene TRANS ERa GAL4 reporter, mRNA. Summed up: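 Gal4-fusion ERa transactivation, measured as reporter transcript level in transiently transfected HepG2 cells. Exposure 24 h; RT-PCR plus capillary electrophoresis with fluorescence detection.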

The target of test [6] is X-box-binding protein 1 (Homo sapiens) (UniProt P17861). The experiment in a line: ATG_Xbp1_CIS: Attagene CIS-FACTORIAL HepG2 Assay for human X-box Binding Protein 1 (XBP1) (AID 2282972; active = hit-call score of the fitted dose curve at least 0.9, where 1 is the maximum; inactive = score below 0.9). The note with it: HepG2 XBP1 cis-element reporter, Attagene multiplex; actives raise or lower the signal. Summed up: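 Human hepatoma HepG2, cis-element reporter system, 24 h treatment; mRNA quantified by RT-PCR/CE fluorescence; fit relative to DMSO.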

Test [7] in a line: ATG_M_19_TRANS: Attagene TRANS-FACTORIAL HepG2 Assay for M19 Transcription Factor (Internal Marker) (AID 2282974). The note with it: HepG2 Attagene TRANS-FACTORIAL M19 internal marker reporter. Summed up: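 Gain-of-signal in reporter mRNA, relative to DMSO, was scored from capillary electrophoresis fluorescence. HepG2 cells carried transiently transfected multiple reporter transcription units and were incubated with test chemicals for 24 h.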

A short description of test [8]: ATG_GAL4_TRANS: Attagene TRANS-FACTORIAL HepG2 Assay for GAL4 (Internal Marker) (AID 2282976). The note with it: HepG2 Attagene TRANS GAL4 internal marker reporter. In short, it runs like this:
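Background-control readout: GAL4-UAS reporter transcript in transiently transfected HepG2 cells after 24 h compound exposure. Measured by RT-PCR, 6-FAM primer extension, HpaI digest and capillary electrophoresis; gain-of-signal fit versus DMSO.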

The target of test [9] is Bile acid receptor (Homo sapiens) (UniProt Q96RI1). As to the kind of experiment: ATG_FXR_TRANS: Attagene TRANS-FACTORIAL HepG2 Assay for Farnesoid X Receptor (FXR) (AID 2282979).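 Note: hits raise reporter mRNA above DMSO so AC50 marks FXR activation.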 The note with it: HepG2 Attagene TRANS FXR-GAL4 reporter transcription. Summed up: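 HepG2 cells were transiently transfected with GAL4-UAS reporters driven by chimeric NR-Gal4 proteins and dosed for 24 h. Reporter mRNA was quantified by RT-PCR, fluorescent labelling, HpaI digestion and capillary electrophoresis, with gain of signal scored versus DMSO.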

The target in test [10] is Oxysterols receptor LXR-beta (Homo sapiens) (UniProt P55055). The experiment in a line: ATG_LXRb_TRANS: Attagene TRANS-FACTORIAL HepG2 Assay for human Liver X Receptor beta (LXRb) (AID 2282981). The note with it: HepG2 Attagene TRANS GAL4-LXRb reporter, mRNA. Summed up:
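After 24 h chemical treatment of transfected HepG2 cells carrying exogenous NR-Gal4 chimeras, reporter mRNA was quantified by fluorescent RT-PCR and capillary electrophoresis; activity taken as increase over DMSO controls.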

The target in test [11] is Hepatocyte nuclear factor 4-alpha (Homo sapiens) (UniProt P41235). The experiment in a line: ATG_HNF4a_TRANS: Attagene TRANS-FACTORIAL HepG2 Assay for human Hepatocyte Nuclear Factor 4 alpha (HNF4a) (AID 2282982). The note with it: HepG2 HNF4a transactivation reporter, mRNA readout. Summed up: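 Activity of an exogenous HNF4a–Gal4 fusion scored as induced GAL4-UAS reporter transcripts after 24 h chemical exposure of transfected human HepG2 cells. Read-out via RT-PCR with 6-FAM labelling and capillary electrophoresis; rise over DMSO baseline.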

Test [12] in a line: ATG_M_06_TRANS: Attagene TRANS-FACTORIAL HepG2 Assay for M06 Transcription Factor (Internal Marker) (AID 2282983).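 For AC50: potency for rise in reporter mRNA above DMSO baseline.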 The note with it: HepG2 Attagene TRANS M06 internal marker reporter. Summed up: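 mRNA levels of a reporter transcript, quantified as FAM fluorescence on capillary electrophoresis, served as readout. HepG2 cells expressing exogenous GAL4-chimera reporter constructs were exposed for 24 h. Gain of signal over DMSO was evaluated.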

A short description of test [13]: ATG_M_32_TRANS: Attagene TRANS-FACTORIAL HepG2 Assay for M32 Transcription Factor (Internal Marker) (AID 2282984). The note with it: HepG2 Attagene TRANS M32 internal marker reporter. Summed up:
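Internal background reporter in transfected HepG2: after 24 h chemical exposure, RNA reverse-transcribed, reporter cDNA amplified, fluorescently labelled and HpaI-cut, then sized by capillary electrophoresis. Gain of signal fitted against DMSO control.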

Test [14] deals with Nuclear receptor subfamily 4 group A member 2 (Homo sapiens) (UniProt P43354). As to the kind of experiment: ATG_NURR1_TRANS: Attagene TRANS-FACTORIAL HepG2 Assay for human Nuclear Receptor Related Protein 1 (NURR1) (AID 2282985). The note with it: HepG2 Attagene TRANS reporter, mRNA readout. Summed up: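 Reporter transcript induction, measured by RT-PCR with fluorescent labelling, HpaI digestion and capillary electrophoresis, after 24 hr dosing of human HepG2 cells transiently expressing an exogenous NR-Gal4 fusion with GAL4-UAS-driven reporters; DMSO as baseline.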

Test [15] addresses Transcriptional activator Myb (Homo sapiens) (UniProt P10242). As to the kind of experiment: ATG_Myb_CIS: Attagene CIS-FACTORIAL HepG2 Assay for human Myeloblastosis (Myb) Proto-Oncogene Transcription Factor (AID 2282986; active = hit-call score of the fitted dose curve at least 0.9, where 1 is the maximum; inactive = score below 0.9). The note with it: HepG2 Attagene CIS-FACTORIAL Myb reporter transcription; actives raise or lower the signal. In short, it runs like this: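 Multiplexed cis-reporter system in HepG2: transient transfection, 24 h treatment, mRNA readout by RT-PCR and capillary electrophoresis. Both increases and decreases are scored versus DMSO negative control.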

Test [16] deals with Nuclear respiratory factor 1 (Homo sapiens) (UniProt Q16656). The experiment in a line: ATG_NRF1_CIS: Attagene CIS-FACTORIAL HepG2 Assay for human Nuclear Respiratory Factor 1 (NRF1) Orphan Gene (AID 2282987; active = hit-call score of the fitted dose curve at least 0.9, where 1 is the maximum; inactive = score below 0.9). The note with it: HepG2 NRF1 cis-element reporter, Attagene multiplex; actives raise or lower the signal. Summed up:
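Endogenous factor activity was captured via cis-element-driven reporter transcripts in HepG2 cells. Following 24 h chemical treatment, transcripts were quantified by RT-PCR and capillary electrophoresis.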

In test [17] the target is Steroid hormone receptor ERR1 (Homo sapiens) (UniProt P11474). The experiment in a line: ATG_ERRa_TRANS: Attagene TRANS-FACTORIAL HepG2 Assay for human Estrogen-Related Receptor alpha (ERRa) (AID 2282971). The note with it: HepG2 Attagene TRANS reporter, ERRa transactivation. In short, it runs like this: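 HepG2 cells transiently transfected with GAL4-UAS reporter units and chimeric NR-Gal4 constructs; after 24 hour compound incubation, reporter mRNA quantified by RT-PCR, fluorescent labelling and capillary electrophoresis, gain of signal versus DMSO.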
Steroid hormone receptor ERR1 (Homo sapiens), sequence (P11474 whole entry, looked up, the tested form may be a part): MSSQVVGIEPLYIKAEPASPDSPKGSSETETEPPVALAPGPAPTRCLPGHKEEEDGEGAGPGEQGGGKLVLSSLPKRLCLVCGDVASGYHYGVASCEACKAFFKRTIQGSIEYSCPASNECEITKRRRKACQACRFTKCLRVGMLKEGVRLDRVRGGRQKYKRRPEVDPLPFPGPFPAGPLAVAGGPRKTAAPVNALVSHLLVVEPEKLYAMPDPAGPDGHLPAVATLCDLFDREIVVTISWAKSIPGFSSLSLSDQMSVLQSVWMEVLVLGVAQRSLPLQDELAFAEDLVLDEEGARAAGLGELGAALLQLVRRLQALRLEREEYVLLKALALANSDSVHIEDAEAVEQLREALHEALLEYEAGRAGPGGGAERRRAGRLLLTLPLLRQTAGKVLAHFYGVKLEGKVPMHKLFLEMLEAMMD

Estrogen receptor (Homo sapiens), sequence (P03372 whole entry, looked up, the tested form may be a part): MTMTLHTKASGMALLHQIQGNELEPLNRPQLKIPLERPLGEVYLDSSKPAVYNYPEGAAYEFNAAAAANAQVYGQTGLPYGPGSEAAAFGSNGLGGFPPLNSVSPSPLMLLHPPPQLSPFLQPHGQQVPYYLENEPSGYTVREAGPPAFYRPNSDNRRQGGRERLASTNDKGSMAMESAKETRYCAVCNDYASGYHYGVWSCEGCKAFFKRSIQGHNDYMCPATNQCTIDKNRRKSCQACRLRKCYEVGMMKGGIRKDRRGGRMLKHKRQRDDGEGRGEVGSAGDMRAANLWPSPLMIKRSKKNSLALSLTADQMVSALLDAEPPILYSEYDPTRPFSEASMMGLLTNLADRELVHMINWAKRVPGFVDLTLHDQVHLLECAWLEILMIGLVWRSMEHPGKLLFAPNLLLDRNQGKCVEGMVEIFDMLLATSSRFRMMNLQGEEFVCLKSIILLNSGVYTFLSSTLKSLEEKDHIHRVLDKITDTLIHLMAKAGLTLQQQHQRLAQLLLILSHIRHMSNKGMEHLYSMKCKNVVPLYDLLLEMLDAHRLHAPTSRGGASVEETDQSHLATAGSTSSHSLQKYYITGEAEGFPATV
Nuclear receptor subfamily 4 group A member 2 (Homo sapiens), sequence (P43354 whole entry, looked up, the tested form may be a part): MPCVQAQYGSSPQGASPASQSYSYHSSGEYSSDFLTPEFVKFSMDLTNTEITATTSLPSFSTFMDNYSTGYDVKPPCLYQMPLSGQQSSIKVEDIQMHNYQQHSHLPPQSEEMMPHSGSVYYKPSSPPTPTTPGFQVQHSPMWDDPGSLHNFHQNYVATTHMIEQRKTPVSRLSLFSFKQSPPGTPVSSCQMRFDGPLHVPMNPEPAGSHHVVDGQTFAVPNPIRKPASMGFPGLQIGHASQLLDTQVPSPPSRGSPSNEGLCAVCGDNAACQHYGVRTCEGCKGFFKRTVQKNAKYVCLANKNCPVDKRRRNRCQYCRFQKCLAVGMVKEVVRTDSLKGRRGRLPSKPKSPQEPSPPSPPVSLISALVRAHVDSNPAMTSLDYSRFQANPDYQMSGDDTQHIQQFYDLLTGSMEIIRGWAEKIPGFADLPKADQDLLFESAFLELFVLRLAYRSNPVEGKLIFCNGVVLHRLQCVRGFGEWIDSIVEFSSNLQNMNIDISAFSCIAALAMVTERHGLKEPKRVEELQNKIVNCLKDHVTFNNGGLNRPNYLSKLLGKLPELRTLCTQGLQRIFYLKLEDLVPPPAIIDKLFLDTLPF
Nuclear respiratory factor 1 (Homo sapiens), sequence (Q16656 whole entry, looked up): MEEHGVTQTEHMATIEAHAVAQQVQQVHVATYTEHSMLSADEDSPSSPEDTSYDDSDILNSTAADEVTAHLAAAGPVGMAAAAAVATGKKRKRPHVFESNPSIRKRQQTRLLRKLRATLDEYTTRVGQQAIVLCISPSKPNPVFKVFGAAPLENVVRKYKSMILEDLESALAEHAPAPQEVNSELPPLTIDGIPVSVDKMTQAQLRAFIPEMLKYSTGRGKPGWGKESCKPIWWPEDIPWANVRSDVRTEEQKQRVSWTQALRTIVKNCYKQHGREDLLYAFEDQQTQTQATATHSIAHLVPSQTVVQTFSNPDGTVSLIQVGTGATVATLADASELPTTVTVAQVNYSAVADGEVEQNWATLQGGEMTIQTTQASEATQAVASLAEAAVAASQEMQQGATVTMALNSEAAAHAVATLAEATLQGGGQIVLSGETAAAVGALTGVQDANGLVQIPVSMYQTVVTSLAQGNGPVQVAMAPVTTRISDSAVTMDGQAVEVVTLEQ
Transcriptional activator Myb (Homo sapiens), sequence (P10242 whole entry, looked up): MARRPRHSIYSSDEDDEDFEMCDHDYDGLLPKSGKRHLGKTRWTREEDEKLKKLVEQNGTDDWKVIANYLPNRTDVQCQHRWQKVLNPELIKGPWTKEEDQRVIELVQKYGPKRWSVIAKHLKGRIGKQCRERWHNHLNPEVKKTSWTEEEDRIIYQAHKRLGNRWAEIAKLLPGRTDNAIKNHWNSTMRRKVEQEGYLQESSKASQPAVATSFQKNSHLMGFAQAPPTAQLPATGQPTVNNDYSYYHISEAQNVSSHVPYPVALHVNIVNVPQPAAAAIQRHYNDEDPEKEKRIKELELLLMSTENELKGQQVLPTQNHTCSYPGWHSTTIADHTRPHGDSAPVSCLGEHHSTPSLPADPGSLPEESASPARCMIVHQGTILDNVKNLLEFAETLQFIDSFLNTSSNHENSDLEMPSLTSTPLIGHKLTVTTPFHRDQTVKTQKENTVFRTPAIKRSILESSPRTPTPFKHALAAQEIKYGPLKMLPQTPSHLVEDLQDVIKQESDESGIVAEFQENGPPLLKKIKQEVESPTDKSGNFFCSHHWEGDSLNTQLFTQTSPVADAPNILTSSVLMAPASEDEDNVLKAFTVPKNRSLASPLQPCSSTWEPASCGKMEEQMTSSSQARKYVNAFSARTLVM
Oxysterols receptor LXR-beta (Homo sapiens), sequence (P55055 whole entry, looked up, the tested form may be a part): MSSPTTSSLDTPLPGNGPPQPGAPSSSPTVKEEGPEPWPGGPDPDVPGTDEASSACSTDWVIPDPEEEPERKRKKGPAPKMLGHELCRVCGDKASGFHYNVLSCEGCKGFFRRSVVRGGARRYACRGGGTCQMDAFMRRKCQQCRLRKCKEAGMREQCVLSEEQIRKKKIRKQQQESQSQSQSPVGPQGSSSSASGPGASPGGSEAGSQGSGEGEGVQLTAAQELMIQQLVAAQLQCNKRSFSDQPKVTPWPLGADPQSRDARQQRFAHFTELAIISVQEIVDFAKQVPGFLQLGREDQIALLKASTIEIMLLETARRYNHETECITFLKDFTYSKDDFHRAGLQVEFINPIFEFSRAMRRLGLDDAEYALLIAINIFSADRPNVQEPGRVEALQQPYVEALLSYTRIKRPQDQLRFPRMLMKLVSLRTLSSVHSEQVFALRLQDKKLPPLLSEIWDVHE
X-box-binding protein 1 (Homo sapiens), sequence (P17861 whole entry, looked up): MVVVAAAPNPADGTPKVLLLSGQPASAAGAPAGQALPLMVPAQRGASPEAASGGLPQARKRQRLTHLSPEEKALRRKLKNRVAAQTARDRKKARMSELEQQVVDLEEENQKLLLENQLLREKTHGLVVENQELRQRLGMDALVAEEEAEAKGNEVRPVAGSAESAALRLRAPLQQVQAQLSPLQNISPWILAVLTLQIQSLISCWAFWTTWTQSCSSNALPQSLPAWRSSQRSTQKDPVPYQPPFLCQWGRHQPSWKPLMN
Bile acid receptor (Homo sapiens), sequence (Q96RI1 whole entry, looked up, the tested form may be a part): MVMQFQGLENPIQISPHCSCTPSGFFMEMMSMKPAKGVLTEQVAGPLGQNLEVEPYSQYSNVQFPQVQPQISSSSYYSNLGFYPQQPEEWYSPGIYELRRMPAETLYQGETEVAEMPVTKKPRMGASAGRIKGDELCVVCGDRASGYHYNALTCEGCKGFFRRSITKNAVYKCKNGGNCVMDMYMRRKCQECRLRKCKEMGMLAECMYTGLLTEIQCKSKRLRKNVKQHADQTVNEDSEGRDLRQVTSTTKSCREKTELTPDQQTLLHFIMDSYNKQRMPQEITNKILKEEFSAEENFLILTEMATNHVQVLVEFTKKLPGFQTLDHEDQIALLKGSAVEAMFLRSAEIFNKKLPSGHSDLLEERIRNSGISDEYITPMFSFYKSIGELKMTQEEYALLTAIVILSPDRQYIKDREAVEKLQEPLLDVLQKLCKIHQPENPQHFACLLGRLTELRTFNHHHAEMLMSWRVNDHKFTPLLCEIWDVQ
Nuclear receptor subfamily 1 group I member 3 (Homo sapiens), sequence (Q14994 whole entry, looked up, the tested form may be a part): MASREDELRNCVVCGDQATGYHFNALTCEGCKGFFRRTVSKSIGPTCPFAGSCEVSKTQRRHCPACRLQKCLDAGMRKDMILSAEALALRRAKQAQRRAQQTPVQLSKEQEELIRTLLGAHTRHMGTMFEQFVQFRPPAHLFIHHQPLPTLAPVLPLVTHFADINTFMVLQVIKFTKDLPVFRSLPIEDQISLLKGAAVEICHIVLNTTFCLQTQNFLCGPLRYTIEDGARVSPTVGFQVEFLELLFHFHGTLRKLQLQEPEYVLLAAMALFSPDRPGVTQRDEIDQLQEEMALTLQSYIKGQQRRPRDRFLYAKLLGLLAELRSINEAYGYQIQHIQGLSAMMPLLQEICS
Hepatocyte nuclear factor 4-alpha (Homo sapiens), sequence (P41235 whole entry, looked up, the tested form may be a part): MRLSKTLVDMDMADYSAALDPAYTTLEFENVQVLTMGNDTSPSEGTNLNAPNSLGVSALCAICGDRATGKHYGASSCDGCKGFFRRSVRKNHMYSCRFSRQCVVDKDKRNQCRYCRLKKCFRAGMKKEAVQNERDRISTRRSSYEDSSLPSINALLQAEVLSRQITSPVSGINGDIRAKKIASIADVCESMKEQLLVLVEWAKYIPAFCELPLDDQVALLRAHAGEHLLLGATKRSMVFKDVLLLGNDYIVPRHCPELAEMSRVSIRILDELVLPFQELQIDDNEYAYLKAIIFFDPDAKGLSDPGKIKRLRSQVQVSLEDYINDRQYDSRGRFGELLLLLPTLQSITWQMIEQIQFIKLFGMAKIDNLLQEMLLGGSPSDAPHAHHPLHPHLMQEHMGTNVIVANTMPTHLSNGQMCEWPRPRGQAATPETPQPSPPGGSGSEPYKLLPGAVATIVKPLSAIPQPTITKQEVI

On to `O=C1OC2(c3ccccc31)c1cc(Br)c(O)c(Br)c1Oc1c2cc(Br)c(O)c1Br`, for which the molecule was classed as inactive in test [1], in test [2], in test [3], in [4], in [5] and in test [6]. The outcome in test [7], in test [8], in [9], in [10], in test [11] and in test [12] was inactive. Further, the molecule was classed as inactive in test [13], in [14], in test [15] and in test [16]. In addition, the results for the AC50 in [3] and in test [6] were 56.4 µM (active) and 66.7 µM (active), respectively.
For the molecule `Oc1cc2ccccc2c2ccccc12`, the molecule was classed as inactive in test [1], in test [2], in [3], in test [5], in test [6] and in test [7]. The molecule was called inactive in test [8], in [10], in [12], in [13], in test [14] and in test [15]. Further, the result in test [16] was inactive. In addition, the AC50 in test [12] is 50.8 µM (active).
Take `c1ccc2c(c1)ccc1ccccc12`: the molecule was called inactive in [1], in test [2], in test [3], in test [4], in test [5] and in test [17]. Besides, the molecule was classed as inactive in [6], in test [9], in [10], in test [12], in test [13] and in test [15]. In addition, the molecule was classed as inactive in test [16].
As for `c1ccc2c(c1)Cc1ccccc1-2`, the outcome in test [1], in [2], in [3], in [6], in test [8] and in test [9] was inactive. In addition, the molecule was called inactive in test [12], in test [15] and in test [16]. Moreover, the AC50 in test [5] is 35.4 µM (active).

What is called AC50 is the concentration at which the activity in the assay is half-maximal.
